Assay [1] is described as follows: inhibitors of TNFa-induced NFkB p65 translocation, primary screen, imaging, HUVEC, MLSMR starter and 10KST1 sets (AID 438;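 active means inhibition above 20% together with a positive visual image hit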;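 further: compound added about 3h40 before a 20 min TNFalpha stimulation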;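 on inhibition: signal is the nuclear over cytoplasmic p65 intensity ratio per well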). As to conditions: HUVEC TNFa-induced p65 nuclear translocation; cell count: measured here: nuclei count (cytotoxicity indicator), at 2.08 µM; inhibition: at 2 µM, stronger effect = higher value, 0% TNFa-plus-vehicle, 100% no-TNFa wells.
The nature of assay [2]: reduction of polyQ htt aggregates in cells – imaging, exon1htt(103Q)mCFP cells, high-content imaging, primary screen (AID 483;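 active means visual image review flags a hit and inhibition of aggregation exceeds 20%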;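 further: compound exposure lasted 3 days before fixation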;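 on nuclei count: percent of the per-plate median nuclei count of sample wells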). As to conditions: exon1htt(103Q)mCFP cell line, aggregate imaging, at 2 µM; inhibition of aggregation: stronger effect = higher value; nuclei count: measured here: cell count, toxicity.
A short description of assay [3]: endothelial E-selectin expression blockers – imaging, HUVEC, immunofluorescence, MLSMR starter and 10KST1 sets, primary screen (AID 487;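 active means visually confirmed hit in the image check and inhibition above 20%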;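 on inhibition: signal is fraction of cell area covered by stained E-selectin grains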;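 on nuclei count: 100% = median nuclei count of all wells on the same plate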). The following applies: HUVEC TNFalpha-induced E-selectin immunofluorescence imaging, at 2 µM; inhibition: stronger effect = higher value; nuclei count: measured here: cell number, toxicity.
The target in assay [4] is Voltage-gated potassium channel subunit beta-2 (Rattus norvegicus) (UniProt P62483). The experiment in a line: inhibitors of rat Kvbeta2 reductase activity – biochemical, NADPH fluorescence, primary screen (AID 622;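 active means fluorescence slope higher than the sample average by over 3 SD, cut at about -0.22 in these data, passing the limit was not always enough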;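 further: slope of raw intensity against log time taken from 70 to 1610 s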). As to conditions: recombinant KvBeta, 4-cyanobenzaldehyde reduction, at 10 µM, stronger effect = higher value.
The target is the same in assay [5]. Put plainly: enhancers of rat Kvbeta2 NADPH turnover – biochemical, NADPH fluorescence, primary screen (AID 623;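 active means NADPH fluorescence slope more negative than the mean of all samples by about 3 SD, 99.7% confidence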;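 further: fluorescence intensity change per second fitted from 20 to 320 s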). The following applies: Recombinant KvBeta, NADPH fluorescence decrease slope, 10 min; at 10 µM; stronger effect = lower value.
Assay [6] concerns the target Alpha-2C adrenergic receptor (Homo sapiens) (UniProt P18825). Put plainly: compounds altering alpha2C-coupled GIRK flux – cell-based, HEK293 alpha2C/GIRK1/2, thallium flux, primary screen (AID 624;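 active means fluorescence slope after compound addition differing from the mean of all screened samples at 99.7% confidence, in either direction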;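 further: slope of fluorescence ratio to pre-addition baseline per second over 15 to 24 s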). The following applies: thallium flux BTC fluorescence, at 10 µM, actives lie on both sides.
Assay [7] can be described thus: blockers of RIG-like receptor reporter activation – cell-based, Sendai virus stimulus, luciferase, 10K MLSCN set, TLR/RLR signaling modifier project, primary screen (AID 602276;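 active means inhibition at or above 50% at 10 µM; inactive means inhibition below 50%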;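 further: firefly luciferase from ISG56 promoter only with Renilla not read in this screen; 0% = Sendai virus plus DMSO and 100% = medium plus DMSO without virus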). As to conditions: HEK293 RL24 IRF3 luciferase reporter, at 10 µM, stronger effect = higher value. A general note: In a reporter assay the amount or activity of a reporter protein is the signal.
Assay [8] can be described thus: TLR3 IRF3 reporter activation blockers – cell-based, poly I:C stimulus, luciferase, 10K MLSCN set, primary screen (AID 602277). As to conditions: HEK293-TLR3 RL24 IRF3 luciferase reporter, at 10 µM, stronger effect = higher value.

Activity calls are given as the source filed them.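 How the source made its calls, unless noted: active means inhibition of the reporter signal at or above 50%; inactive means inhibition below 50%.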

Sequence of Alpha-2C adrenergic receptor (Homo sapiens) (P18825 whole entry, looked up): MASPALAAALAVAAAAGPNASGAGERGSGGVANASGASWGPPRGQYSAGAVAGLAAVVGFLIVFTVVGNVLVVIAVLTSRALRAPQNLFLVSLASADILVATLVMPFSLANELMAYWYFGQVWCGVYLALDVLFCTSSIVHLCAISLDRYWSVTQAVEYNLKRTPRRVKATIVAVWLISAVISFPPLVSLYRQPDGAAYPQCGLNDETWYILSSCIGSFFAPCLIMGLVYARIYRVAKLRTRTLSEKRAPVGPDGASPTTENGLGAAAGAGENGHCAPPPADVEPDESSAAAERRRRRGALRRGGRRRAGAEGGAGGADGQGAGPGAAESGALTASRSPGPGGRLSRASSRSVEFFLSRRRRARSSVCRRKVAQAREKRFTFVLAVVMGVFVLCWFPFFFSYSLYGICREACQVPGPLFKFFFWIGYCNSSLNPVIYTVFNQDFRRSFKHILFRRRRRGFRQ
Sequence of Voltage-gated potassium channel subunit beta-2 (Rattus norvegicus) (P62483 whole entry, looked up): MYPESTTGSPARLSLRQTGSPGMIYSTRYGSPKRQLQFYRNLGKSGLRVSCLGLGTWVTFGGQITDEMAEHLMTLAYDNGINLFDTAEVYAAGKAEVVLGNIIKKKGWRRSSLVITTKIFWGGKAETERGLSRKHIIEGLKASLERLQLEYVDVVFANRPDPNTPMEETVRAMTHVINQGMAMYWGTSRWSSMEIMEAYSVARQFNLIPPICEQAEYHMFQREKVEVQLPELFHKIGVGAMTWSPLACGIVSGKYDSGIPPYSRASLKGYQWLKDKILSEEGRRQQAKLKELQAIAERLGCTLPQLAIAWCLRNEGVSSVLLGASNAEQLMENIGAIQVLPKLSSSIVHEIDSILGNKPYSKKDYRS

As a reminder, the inhibition is the change of the read-out against control, counted positive when it falls. `Cc1nnc2n(-c3ccc(Cl)cc3)c(=O)c3c4c(sc3n12)CN(C)CC4`: the cell count in assay [1] was determined as 386. Further, the inhibition in assay [1] was -5.7% (inactive); in assay [3], 22% (inactive); in assay [7], -17.3% (inactive); in assay [8] it was -5.51% (inactive). Further, the inhibition of aggregation in assay [2] was 8.9% (inactive). The nuclei count in assay [2] came out at 93.3%; in assay [3], 89.5%. The fluorescence slope in assay [4] is -0.477 (inactive). In addition, the NADPH fluorescence slope in assay [5] was -0.000149 (inactive). Further, the slope in assay [6] is 0.00624 (inactive).

With `O=P(O)(CN1CCCCCC1)CN1CCCCCC1`, the cell count in assay [1] amounted to 575. Further, the inhibition in assay [1] is 13.9% (inactive); in assay [3], 6% (inactive); in assay [7] it was -7.54% (inactive); in assay [8], 17.4% (inactive). The inhibition of aggregation in assay [2] is -5.3% (inactive). The nuclei count in assay [2] amounted to 107%; in assay [3] it was 112%. Moreover, the fluorescence slope in assay [4] was -0.484 (inactive). Moreover, the NADPH fluorescence slope in assay [5] was -5.2e-05 (inactive). Also, in assay [6], the slope was 0.0053 (inactive).

Regarding `Cc1noc(C)c1S(=O)(=O)N1CCCC(C(=O)NCCc2ccc(Cl)cc2)C1` (stereo not drawn), in assay [1], the cell count was found to be 402. Moreover, the inhibition in assay [1] is 7.3% (inactive); in assay [3], -78.1% (inactive); in assay [7], 11.6% (inactive); in assay [8], 7.58% (inactive). Further, the inhibition of aggregation in assay [2] was -8.8% (inactive). Further, the nuclei count amounted to 107% in assay [2] and 106% in assay [3]. In assay [4], the fluorescence slope was -0.471 (inactive). Besides, the NADPH fluorescence slope in assay [5] is -0.000191 (inactive). Moreover, in assay [6], the slope is 0.00592 (inactive).

`Cc1nnc(N2C(=O)C(O)=C(C(=O)c3ccco3)C2c2ccc(F)cc2)s1` (stereo not drawn): the cell count in assay [1] is 881. In addition, the inhibition in assay [1] was 4.6% (inactive); in assay [3], 2.7% (inactive); in assay [7] it was 12.3% (inactive); in assay [8], 19.7% (inactive). Further, the inhibition of aggregation in assay [2] was -4.4% (inactive). The nuclei count is 122% in assay [2] and 123% in assay [3]. Also, the fluorescence slope in assay [4] is -0.601 (inactive). Moreover, the NADPH fluorescence slope in assay [5] was -4.6e-05 (inactive). The slope in assay [6] is 0.00826 (inactive).

As to `O=C(CSc1nnnn1-c1ccccc1Cl)Nc1ccc2c(c1)OCCO2`, the cell count in assay [1] amounted to 660. Moreover, the inhibition is -3.4% (inactive) in assay [1], -55% (inactive) in assay [3], 15.2% (inactive) in assay [7] and 30.5% (inactive) in assay [8]. In addition, the inhibition of aggregation in assay [2] is 3.2% (inactive). Further, the nuclei count in assay [2] was 107%; in assay [3], 118%. Besides, in assay [4], the fluorescence slope is -0.548 (inactive). Moreover, the NADPH fluorescence slope in assay [5] was -5.9e-05 (inactive). Moreover, the slope in assay [6] is 0.00706 (inactive).

With `COc1ccc(S(=O)(=O)N2CCN(c3ccc(C)cc3C)CC2)cc1OC`, in assay [1], the cell count is 772. Further, the inhibition in assay [1] was -0.6% (inactive); in assay [3], -19.1% (inactive); in assay [7], 4.37% (inactive); in assay [8] it was 13.8% (inactive). In assay [2], the inhibition of aggregation is -17.1% (inactive). Besides, the nuclei count in assay [2] is 114%; in assay [3], 123%. Also, the fluorescence slope in assay [4] is -0.544 (inactive). Besides, the NADPH fluorescence slope in assay [5] is -3.9e-05 (inactive). Besides, the slope in assay [6] was 0.0076 (inactive).

Consider `Nc1nc(-c2ccc(Cl)cc2)nn1C(=O)c1cccnc1`, for which, in assay [1], the cell count was found to be 293. The inhibition in assay [1] is 4.2% (inactive); in assay [3], 40.8% (inactive); in assay [7], -0.966% (inactive); in assay [8], -2.82% (inactive). Also, the inhibition of aggregation in assay [2] is -4.2% (inactive). Further, the figures for the nuclei count in assay [2] and in assay [3] were 96.8% and 105%, respectively. In assay [4], the fluorescence slope is -0.397 (inactive). In assay [5], the NADPH fluorescence slope was 6.7e-06 (inactive). The slope in assay [6] was 0.00507 (inactive).

For the molecule `O=C1NC2=C(C(=O)CCC2)C(c2ccc3ncccc3c2)N1` (stereo not drawn), in assay [1], the cell count stood at 513. The inhibition was 1.5% (inactive) in assay [1], -13.9% (inactive) in assay [3], 9.39% (inactive) in assay [7] and 8.99% (inactive) in assay [8]. In addition, in assay [2], the inhibition of aggregation was 1.9% (inactive). For the same molecule, the values for the nuclei count in assay [2] and in assay [3] were 126% and 116%, respectively. The fluorescence slope in assay [4] was -0.541 (inactive). Moreover, the NADPH fluorescence slope in assay [5] is -5e-05 (inactive). The slope in assay [6] was 0.00696 (inactive).

On to `Nc1nc2n(n1)C(c1cccc(Br)c1)CC(c1ccc(F)cc1)N2` (stereo not drawn), for which the cell count in assay [1] stood at 886. The inhibition in assay [1] was -6.1% (inactive); in assay [3] it was -59% (inactive); in assay [7], 2.63% (inactive); in assay [8] it was 15.8% (inactive). For the same molecule, in assay [2], the inhibition of aggregation is 9.7% (inactive). In addition, the nuclei count in assay [2] was determined as 110%; in assay [3], 102%. Moreover, the fluorescence slope in assay [4] is -0.608 (inactive). Besides, the NADPH fluorescence slope in assay [5] is 7.7e-06 (inactive). Moreover, the slope in assay [6] was 0.00861 (inactive).

In the case of `CS(=O)(=O)N1CCC(C(=O)NCCC2=CCCCC2)CC1`, in assay [1], the cell count was found to be 427. For the same molecule, the inhibition was 4.2% (inactive) in assay [1], -89.9% (inactive) in assay [3], 12.6% (inactive) in assay [7] and 8.24% (inactive) in assay [8]. In addition, the inhibition of aggregation in assay [2] was 8% (inactive). The nuclei count in assay [2] is 100%; in assay [3], 106%. For the same molecule, in assay [4], the fluorescence slope is -0.382 (inactive). Moreover, the NADPH fluorescence slope in assay [5] was -2.9e-05 (inactive). In addition, the slope in assay [6] was 0.00662 (inactive).

Consider `OC1C[N+]2(CCCCC2)C1`, for which the cell count in assay [1] is 278. The inhibition in assay [1] was 9.3% (inactive); in assay [3], 62.9% (active); in assay [7], 11.5% (inactive); in assay [8], 10.3% (inactive). The inhibition of aggregation in assay [2] is -10.6% (inactive). In addition, the nuclei count in assay [2] was 104%; in assay [3], 111%. In addition, the fluorescence slope in assay [4] is -0.497 (inactive). For the same molecule, the NADPH fluorescence slope in assay [5] is -5.4e-05 (inactive). In addition, the slope in assay [6] was 0.00461 (inactive).

Regarding `Cn1cccc1Cc1nnc(SCC(=O)Nc2ccc(F)cc2)n1-c1ccc(F)cc1`, in assay [1], the cell count was 843. For the same molecule, the inhibition in assay [1] was 1.4% (inactive); in assay [3], -45.2% (inactive); in assay [7], 10.5% (inactive); in assay [8] it was 27.7% (inactive). Moreover, the inhibition of aggregation in assay [2] is -2.2% (inactive). The nuclei count amounted to 95.4% in assay [2] and 116% in assay [3]. Moreover, in assay [4], the fluorescence slope was -0.592 (inactive). In addition, the NADPH fluorescence slope in assay [5] was -1.8e-05 (inactive). Besides, the slope in assay [6] was 0.00531 (inactive).

In the case of `Cc1ccccc1OCc1nnc2n1CC(C)S2` (stereo not drawn), the cell count in assay [1] worked out at 547. Further, the inhibition in assay [1] is 6.8% (inactive); in assay [3] it was -53.4% (inactive); in assay [7], 8.61% (inactive); in assay [8], 13.6% (inactive). Also, the inhibition of aggregation in assay [2] is -4.9% (inactive). In addition, the nuclei count in assay [2] turned out to be 131%; in assay [3] it was 105%. Also, in assay [4], the fluorescence slope was -0.562 (inactive). Moreover, in assay [5], the NADPH fluorescence slope was -4e-05 (inactive). In addition, in assay [6], the slope was 0.00737 (inactive).
